The results in this text go back to PubChem BioAssay (NCI).

Compounds without any hit were thinned out: in the full panel of roughly 83,000, 20% have a hit.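 Results are percent growth after 48 hours of single-concentration exposure. 100 means growth as in untreated cells, lower positive values show inhibition; negative values down to -100 show cell death.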 Values without a mark were called inactive. Calls of active or inactive are those of the source. Rule for the calls: active = growth percent below 10; inactive = the rest.

Common to all, as to assay: NCI-60 one-dose screen, 48 h (100 = growth as untreated, 0 = no growth, -100 = all killed)
Common to all, as to conditions: 10 µM unless noted

The subject of test [1] is NCI-H23 lung.
Test [2] has as its system NCI-H226 lung.
In test [3] the test system is NCI-H322M lung.
The test system of test [4] is HOP-62 NSCLC.
In test [5] the test system is NCI-H460 lung.
Test [6] has as its system HOP-92 NSCLC.
For test [7], the system named is NCI-H522 lung.
The test system of test [8] is A549/ATCC NSCLC.
Test [9] concerns 786-0 renal.
Test [10] relates to COLO 205 colon.
For test [11], the system named is DU-145 prostate.
For test [12], the system named is K-562 leukemia.
Test [13] relates to MALME-3M melanoma.
In test [14] the test system is MDA-MB-231 breast.
For test [15], the system named is RXF 393 renal.
The test system of test [16] is SF-268 CNS.
Test [17] relates to SF-295 CNS.
For test [18], the system named is SF-539 CNS.
In test [19] the test system is UACC-257 melanoma.
For test [20], the system named is M14 melanoma.

`Clc1cccc(/C=N/Nc2nc(N/N=C/c3cccc(Cl)c3)nc(N3CCOCC3)n2)c1`: the growth in test [1] was 70.6%; in test [2] it was 60.4%; in test [3], 53.8%; in [4], 110%; in test [5], 78.2%; in test [6] it was 65.4%. In addition, the growth in test [7] was 13.9%; in test [8], 46.6%; in test [9] it was 30.6%; in test [10], 36.9%; in test [11], 42.5%; in test [12], 11.8%. Further, the growth in test [13] was -43.7% (active); in [14], 71.3%; in test [15], 17.4%; in [16], 65.9%; in [17], 57.7%; in test [18], 43.6%. Besides, the growth is 39.1% in test [19] and 35.2% in test [20].

Consider `CC(=C(c1ccc(OCCN2CCCC2)cc1)c1ccc(OCCN2CCCC2)cc1)c1ccc(Cl)cc1`, for which the growth was 60.7% in test [1]; 80% in [2]; 15.6% in test [3]; -68.7% (active) in [4]; -52.2% (active) in test [5]; -1.74% (active) in test [6]. Moreover, the growth in test [7] was -48.5% (active); in [8] it was -61.8% (active); in test [9] it was -85.9% (active); in test [11], 25.8%; in [12], -43.6% (active); in test [13] it was -85.9% (active). Besides, the growth was -68.1% (active) in [14]; -74.7% (active) in test [15]; -23.1% (active) in [16]; -63.7% (active) in [17]; -87.1% (active) in [18]; -73.6% (active) in test [19]. Also, the growth in test [20] is -84.5% (active).

Regarding `CCN(CC)S(=O)(=O)c1ccc(-c2nc(C(Cl)Cl)nc3cc(C)nn23)cc1`, the growth in test [1] is 14.6%; in test [2], 69.7%; in test [3], 57.1%; in [4], 5.6% (active); in [5], 8.65% (active); in [6], -5.03% (active). Besides, the growth in test [7] is 56%; in test [8], 0.55% (active); in [9] it was 92.5%; in test [10], -18.7% (active); in [11] it was 15.9%; in [12], 8.36% (active). Also, the growth in [13] was -7.09% (active); in test [14], -0.482% (active); in [15], 13.3%; in test [16], 56.1%; in test [17], 48%; in [18], 50.7%. Also, the growth in [19] was 59.3%; in test [20] it was 4.27% (active).

Take `Cc1ncn(-c2ccc(/C=N/Nc3ccnc4cc(Cl)ccc34)cc2)c1C`: the growth was 54.1% in test [1]; 94.1% in test [2]; 45.5% in test [3]; 102% in [4]; -52.3% (active) in test [5]; -28.2% (active) in test [6]. The growth in test [7] was -66.2% (active); in test [8] it was 0.0933% (active); in test [9] it was -89.4% (active); in [10] it was -96.5% (active); in [11], 8.97% (active); in test [12] it was 0.733% (active). The growth in test [13] is -88.7% (active); in [14] it was -16.8% (active); in [15], -43.7% (active); in [16], 21.5%; in test [17], -72.5% (active); in test [18], -60.7% (active). Also, the figures for the growth in test [19] and in [20] were -67.2% (active) and -88.5% (active), respectively.

As to `C#Cc1nc(C(=O)NCCCCCCC(=O)NO)cs1`, the growth in test [1] was -74.6% (active); in test [2], 39.1%; in [3] it was 29.4%; in [4] it was 16.9%; in [5] it was 16%; in [6], -74.6% (active). For the same compound, the growth in test [7] was -58.5% (active); in test [8] it was 10.2%; in [9], -83.4% (active); in test [11], -51.1% (active); in test [12], 5.86% (active); in test [13], -61% (active). Also, the growth in test [14] is -71.8% (active); in test [15] it was -78.7% (active); in [16], 2.01% (active); in test [17], -2.7% (active); in test [18], -80.1% (active); in [19], 23%. The growth in test [20] was 16.6%.

Regarding `CCCCCc1ccc(S(=O)(=O)Nc2cc(-c3csc(N)n3)ccc2OC)cc1`, the growth in [1] was 88.7%; in [2], 80%; in test [3] it was 103%; in test [4], 108%; in test [5] it was 99.5%; in [6], 97.3%. The growth was 84.9% in test [7]; 88% in test [8]; 99.1% in test [9]; 107% in test [11]; 83.9% in test [12]; 96.1% in test [13]. The growth was 92% in [14]; 99.7% in test [15]; 94.7% in test [16]; 84.8% in test [17]; 89.7% in test [18]; 107% in test [19]. Besides, in test [20], the growth is 103%.

For the compound `CC1=C(C)C(=O)C(Nc2cccc(C(=O)OC(C)(C)C)c2)=CC1=O`, the growth in test [1] is 28.8%; in test [2], 64.5%; in test [3] it was 94.5%; in test [4], 78.4%; in test [5], 93.1%; in [6], 78.8%. Moreover, the growth in test [7] is 82.2%; in test [8], 106%; in [9], 89.9%; in test [10] it was 107%; in test [11] it was 69.9%; in test [12], 77.2%. Moreover, the growth was 64.9% in test [13]; 66.2% in [14]; 73.4% in [15]; 80.5% in test [16]; 94.3% in test [17]; 89.9% in test [18]. Further, the growth is 62.5% in test [19] and 88.3% in test [20].

As for `Cc1ccccc1N1CCN(C2=C(Cl)C(=O)c3ncccc3C2=O)CC1`, the growth in [1] was 38.1%; in test [2], 94.2%; in test [3], 89.9%; in [4], 59.5%; in test [5], 53.1%; in test [6] it was 118%. The growth in [7] is -28% (active); in [8], 99.6%; in [9], 91%; in [10], 31.8%; in test [11] it was 20.3%; in [12] it was 7.01% (active). In addition, the growth is -14.5% (active) in test [13]; 88.3% in test [14]; -10.9% (active) in test [15]; 80.2% in [16]; 86.8% in [17]; 78.9% in test [18]. In addition, the growth in test [19] was 21.7%; in test [20], 36.2%.
